SMILES strings stand for the structures. “And” between values parts separate entries of the source, which are not always exact repeats. Equal values may be shown once. The campaign covered roughly 420,000 compounds. About 64,000 (15%) were called active. About 27% were inconclusive and are not listed. The call rests on the fitted dose curve; in most records, active means well fitted inhibition curve with a large enough effect; inconclusive means small, poorly fitted or top-dose-only effect; inactive means flat fitted curve, though single readings scatter. These entries were drawn from the full list. Entries that show only a call come without a potency.
Potency means the concentration at half of the fitted maximal effect.

This assay is described as follows: qHTS for Inhibitors of human tyrosyl-DNA phosphodiesterase 1 (TDP1): qHTS in cells in absence of CPT. Further: nearly all actives have a fitted effect of over 55% in size. The note with it: DT40 Tdp1-/- hTDP1 cells, no CPT, ATP luminescence, 48 h; activity change, negative = growth inhibition: at 46.2 µM (top of the series). The method in brief: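 Cells were dispensed at 400 per well, compounds added by pin tool, plates incubated ≥48 hr at 37 °C, then CellTiter-Glo added for 30 min at room temperature before luminescence reading. Line: DT40 Tdp1-/- complemented with hTDP1; camptothecin omitted.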
For orientation: Quantitative high-throughput screening tests each substance at several concentrations.
For `O=C(C1=C(O)C(=O)N(c2ncccn2)C1c1cccs1)c1ccco1` (stereo not given), the Potency entry was “inactive”.

For the compound `COc1ccc(CN2CCC3(CCC(CNC(=O)c4ccco4)O3)CC2)cc1OC` (stereo not given), the Potency entry was “inactive”.

Take `COCOCCn1cc(CN2CCS(=O)(=O)N(Cc3ccc(-c4ccccc4)cc3)C(CC(C)C)C2=O)nn1` (stereo not given): the Potency was 18.4 µM (active).

Take `CC(C)Nc1nc(NCCOc2ccccc2Cl)c2sccc2n1`: the Potency is 20.6 µM (active).

Turning to `COc1ccc(/C=C/c2noc(-c3ccccc3O)n2)cc1OC`, the Potency entry is “inactive”.

For `CCSc1nnc(-c2cc3c(s2)-c2ccccc2CC3)o1`, the Potency entry is “inactive”.

For `CCCc1nnc(SCC(=O)N2C(C)CCCC2C)n1CC` (stereo not given), the Potency entry is “inactive”.

Take `Cc1cc(NS(=O)(=O)c2ccccc2)no1`: the Potency entry was “inactive”.

Take `N[C@H]1CN(c2c(F)cc3c(=O)c(C(=O)O)cn(C4C[C@H]4F)c3c2Cl)CC12CC2` (stereo not given in full): the Potency entry is “inactive”.

Regarding `CCOC(=O)C1CCN(S(=O)(=O)c2ccc3c(c2)N(C)C(=O)CC(=O)N3C)CC1`, the Potency entry was “inactive”.

`CC(C)CC(=O)N=C1SC2CS(=O)(=O)CC2N1CCc1ccccc1` (stereo not given): the Potency result is “inactive”.

For the compound `CCOc1ccc(-n2c(SCC(N)=O)nnc2-c2ccco2)cc1`, the Potency result was “inactive”.

`O=P(O)(O)OC[C@H](O)CO`: the Potency result was “inactive”.

`CCc1nnc(NC(=O)C2CC(=O)N(c3ccc4c(c3)OCCO4)C2)s1` (stereo not given): the Potency is 18.4 µM (active).

Turning to `COc1ccccc1NC(=O)CSc1nnc(Cn2nnc(-c3ccccc3)n2)n1-c1ccccc1`, the Potency is 20.6 µM (active).

Take `COc1ccc(O)c(C=Nc2cc(C)on2)c1`: the Potency result is “inactive”.

With `CC1CC(C)CN(S(=O)(=O)c2ccc(C(=O)NN3CCOCC3)cc2)C1` (stereo not given), the Potency entry is “inactive”.

As to `Cc1cccc(-n2ncc(C#N)c2-n2cccc2)c1`, the Potency entry is “inactive”.

As to `OC(c1nc2ccccc2[nH]1)C(O)C(O)C(O)c1nc2ccccc2[nH]1` (stereo not given), the Potency result was “inactive”.

`COC(=O)Cn1nc(-c2ccccc2)c2cc(Cl)ccc21`: the Potency result is “inactive”.

Turning to `Cc1ccc(/C([O-])=C(/C(=S)NCc2ccco2)[n+]2ccccc2)cc1[N+](=O)[O-]`, the Potency result is “inactive”.

Consider `COc1cc(C(=O)N2CCC(c3ccncc3)CC2)cc(OC)c1OC`, for which the Potency result is “inactive”.

Consider `O=[N+]([O-])c1cc([N+](=O)[O-])c(Oc2cc(F)cc(F)c2F)cc1NN1CCCCC1`, for which the Potency result was “inactive”.

For the compound `CNC(=O)C1CN(C(=O)c2cccc(S(=O)(=O)N3CCc4ccccc43)c2)c2ccccc2O1` (stereo not given), the Potency is 5.8 µM (active).

Turning to `CCNc1nc(Oc2ccc(C(=O)OC)cc2)nc(N2CCOCC2)n1`, the Potency entry is “inactive”.

`Cc1[nH]c(C)c(S(=O)(=O)N2CCN(c3cccc(C(F)(F)F)c3)CC2)c1C(=O)N1CCCCC1`: the Potency was 10.3 µM (active).

On to `CCOC(=O)c1c(-c2cccc(C)c2)csc1NC(=O)c1c(-c2ccccc2)noc1C`, for which the Potency was 23.1 µM (active).

`CC1(C(=O)NS(=O)(=O)c2ccc(C#N)cc2)CCN1C(=O)CC1CCCC1` (stereo not given): the Potency result is “inactive”.

Consider `COc1ccc(-c2nnc(SCC(=O)NC3CCCCC3)o2)cc1OC`, for which the Potency entry is “inactive”.

Take `CC[C@]1(O)C[C@@H]2CN(CCc3c([nH]c4ccccc34)[C@@](C(=O)OC)(c3cc4c(cc3OC)N(C)[C@H]3[C@@](O)(C(=O)OC)[C@H](OC(C)=O)[C@]5(CC)C=CCN6CC[C@]43[C@@H]65)C2)C1`: the Potency was 51.7 nM (active) and 59.6 nM (active) and 82 nM (active).

For the compound `CCCn1nc(NS(=O)(=O)c2ccc(F)cc2)c2cc3ccccc3nc21`, the Potency result is “inactive”.

Turning to `CCCCN1C(N)=NC[C@@H]1Cc1ccccc1`, the Potency was 14.6 µM (active).

Consider `Cc1c(NC(=O)c2coc(=O)c(Br)c2)c(=O)n(-c2ccccc2)n1C`, for which the Potency was 4.11 µM (active).

Take `CCc1nn(-c2cc(Oc3cccc4ccccc34)nc(-c3ccccc3)n2)c(N)c1C#N`: the Potency is 16.4 µM (active).

Regarding `O=C(NCc1cccnc1)c1cccnc1Sc1ccc(Cl)cc1`, the Potency entry was “inactive”.

`O=C(Cc1nn[nH]n1)NCCC1=CCCCC1`: the Potency result was “inactive”.

`COc1ccc(N(C(=O)c2snc(C(N)=O)c2N)C(C(=O)NC2CCCC2)c2ccco2)cc1OC` (stereo not given): the Potency entry is “inactive”.

In the case of `O=S1(=O)CC(N2CCN(CCO)CC2)CN1Cc1cn(Cc2ccc(Cl)cc2)nn1` (stereo not given), the Potency result is “inactive”.

For `Cc1ccc2c(Cl)c(C(=O)Nc3nn[nH]n3)sc2c1`, the Potency result is “inactive”.

With `Cc1ccc(C(=O)COC(=O)CCCC(=O)NC2CCCCC2)cc1[N+](=O)[O-]`, the Potency entry was “inactive”.

As to `Cc1ccc(NC(=O)CSc2sc3c(O)cc(=O)[nH]c3c2C#N)cc1C`, the Potency entry was “inactive”.

Turning to `O=C(Nc1ccccc1)/C(=C/c1ccc([N+](=O)[O-])cc1)NC(=O)c1ccccc1`, the Potency result is “inactive”.

With `CC(=O)c1c(C)[nH]c(C(=O)NCc2ccc(C)cc2)c1C`, the Potency result is “inactive”.

In the case of `Cn1c(=O)c2c(ncn2CCc2ccccc2)n(C)c1=O`, the Potency result was “inactive”.

As to `COc1ccc(N2CCN(S(=O)(=O)c3cc4c5c(c3)C(C)C(=O)N5CCC4)CC2)cc1` (stereo not given), the Potency entry is “inactive”.

In the case of `CC(=O)c1sc(NC(=O)CCN2C(=O)C3CC=CCC3C2=O)nc1-c1ccccc1` (stereo not given), the Potency result was “inactive”.

As to `CC1(C)CN(CCc2ccccc2)C(=O)[C@H]1CC(=O)Nc1ccc(Br)cc1`, the Potency entry was “inactive”.

On to `O=C(CN1CCN(S(=O)(=O)c2ccc(F)cc2)CC1)NC1CC1`, for which the Potency result is “inactive”.

Regarding `Brc1ccc(CN2CC[C@H]3C=CCc4cccc(c43)C2)cc1`, the Potency is 15.8 µM (active) and 20.6 µM (active).

As to `O=C(NCc1nnnn1-c1ccc(Cl)cc1)c1ccc2c(c1)OCO2`, the Potency entry was “inactive”.

As for `Nc1ccccc1SC(C[N+](=O)[O-])c1ccccc1` (stereo not given), the Potency was 2.31 µM (active).

In the case of `Cc1ccccc1CNC(=O)C(=O)NCC(c1cccs1)S(=O)(=O)c1cccs1` (stereo not given), the Potency is 14.6 µM (active).

Regarding `Cc1ccnc(NC(=O)C(C)N2C(=O)c3ccccc3C2=O)c1` (stereo not given), the Potency entry was “inactive”.

Turning to `CCOc1ccc(S(=O)(=O)N2CCC(C(=O)OCc3ccc(OC)cc3)CC2)cc1`, the Potency result is “inactive”.

Turning to `O=C(CC[C@H]1O[C@@H](n2ccc(=O)[nH]c2=O)[C@H](O)[C@@H]1O)N[C@H](Cc1ccccc1)C(=O)NCCCN1CCCC1=O`, the Potency result is “inactive”.

Consider `COC(C/C=C/C(=O)[C@@H](C)OCc1ccccc1)OC`, for which the Potency was 18.4 µM (active).

`CCCCn1nnnc1C(c1ccccc1)N1CCN(c2ccccc2OC)CC1` (stereo not given): the Potency is 20.6 µM (active).

As for `CNc1nnc(-c2ccco2)s1`, the Potency entry is “inactive”.

For `COCC(C)NC(=O)COc1nncc2ccccc12` (stereo not given), the Potency entry is “inactive”.

As for `Cc1ccc(C)c(NC(=O)C2CCCN(S(=O)(=O)c3cn(C)cn3)C2)c1` (stereo not given), the Potency result is “inactive”.

With `C=CCn1c(P(C)(=O)O)nc2ccccc21`, the Potency result was “inactive”.

`Cc1ccc(NS(=O)(=O)c2ccc3c(c2)NC(=O)CO3)cc1`: the Potency entry was “inactive”.

Take `COc1ccc(Cl)cc1C=CC=Nc1ccc(S(N)(=O)=O)cc1`: the Potency was 16.4 µM (active).

Take `CC1=NNC(=O)C1CCC(=O)N/N=C\c1cccc(Cl)c1` (stereo not given): the Potency entry was “inactive”.

As for `CN(C)c1ccc(S(=O)(=O)NCC(=O)NCC2CCCCC2)cc1[N+](=O)[O-]`, the Potency result is “inactive”.

For the compound `Cc1c(NC(=O)CSCc2ccccc2)cccc1C(=O)O`, the Potency entry was “inactive”.

`Cc1nn2c(=O)cc(COC(=O)c3ccc(NC(=O)C(C)(C)C)cc3)nc2s1`: the Potency was 18.4 µM (active).

For the compound `CCn1c(O)c2ccc(C(=O)N=NC(=O)c3cccnc3)cc2c1O`, the Potency entry was “inactive”.

On to `Cc1ccc(S(=O)(=O)NCC(=O)N(CC(=O)NCC2CCCO2)c2cccc(F)c2)cc1` (stereo not given), for which the Potency result is “inactive”.

As for `C=CCNc1nc(Nc2ccc(Cl)cc2)nc(OC)n1`, the Potency entry is “inactive”.

For `COc1ccccc1CCNC(=O)c1cnccn1`, the Potency result is “inactive”.

On to `Cc1csc(SCC(=O)Nc2ccc(C)c(S(=O)(=O)N(C)C)c2)n1`, for which the Potency is 18.4 µM (active).

As for `CCn1nc(C(=O)NNS(=O)(=O)c2cc(/C=C/C(=O)O)cc(OC)c2OC)c2ccccc2c1=O`, the Potency result is “inactive”.

Consider `Clc1ccc(-c2csc(-c3ccncc3)n2)cc1`, for which the Potency entry was “inactive”.

Regarding `CC(=O)N(OCc1ccc(OC(C)C)c(Cl)c1)C(C)=O`, the Potency result is “inactive”.

As for `COc1ccc(CC(=O)Nc2cc(S(=O)(=O)N3CCCCC3)ccc2N2CCN(C)CC2)cc1`, the Potency result is “inactive”.

As for `CC(C)Nc1ccc(-n2nc3ccccc3[n+]2[O-])cc1`, the Potency result is “inactive”.

With `OCCC1CN(Cc2cccc(O)c2)CCN1CCc1ccccc1` (stereo not given), the Potency result is “inactive”.

Consider `COc1ccc(CCNC(=O)COC(=O)C2CC2C)cc1` (stereo not given), for which the Potency entry is “inactive”.

Regarding `CCc1ccccc1NC(=O)c1cc(-c2ccc3c(c2)OCO3)on1`, the Potency result is “inactive”.

With `O=C(NCc1ccc2c(c1)OCO2)C12CC3CC(CC(C3)C1)C2`, the Potency result is “inactive”.

`COc1ccc(OC)c(-n2nnc(-c3nc(-c4cc(OC)c(OC)c(OC)c4)no3)c2C)c1`: the Potency entry is “inactive”.

Turning to `O=C(O)CCC(=O)NCc1ccc2[nH]c3c(c2c1)CCCC3`, the Potency entry was “inactive”.

As for `Cc1ccc(CC2CC(=O)N(c3nc(C)cc(C)n3)C2=O)cc1` (stereo not given), the Potency entry was “inactive”.

With `Cc1cc[n+](C2CCCCC2)cc1`, the Potency is 15.8 µM (active).

For `Cc1nc(C(F)(F)F)ccc1C(=O)N1CCC1(C)C(=O)NS(=O)(=O)c1ccccc1` (stereo not given), the Potency entry was “inactive”.

In the case of `CN1C(=O)/C(=C\c2ccc(-c3ccccc3)o2)SC1=S`, the Potency entry is “inactive”.

As to `COc1ccc(C(=O)COC(=O)c2nn(C)c(=O)c3ccccc23)c(OC)c1`, the Potency result was “inactive”.

With `CN(Cc1ccccc1)c1nc2c(c(=O)[nH]c(=O)n2C)n1CCSc1nc2ccccc2[nH]1`, the Potency entry was “inactive”.

In the case of `Cc1cc(C)c(C#N)c(SCC(=O)NN2CC(=O)N(c3ccccc3F)CC2=O)n1`, the Potency entry was “inactive”.

In the case of `CN(CC(O)COc1ccc(S(=O)(=O)N2CCOCC2)cc1Cl)C1CCCCC1` (stereo not given), the Potency entry was “inactive”.

Consider `Cc1nn(CC(=O)Nc2ccc(N(C)C)cc2)c(C)c1[N+](=O)[O-]`, for which the Potency result was “inactive”.

`COc1cc(OC)nc(N/N=C(\c2ccccc2)c2ccncc2)n1`: the Potency entry was “inactive”.

Turning to `Cc1ccc(N=C2NC(=O)c3cccc([N+](=O)[O-])c32)cc1`, the Potency result is “inactive”.

On to `COc1ccc(CNC(=O)c2ccc(NS(=O)(=O)c3ccc4[nH]c(=O)[nH]c4c3)cc2)cc1OC`, for which the Potency result is “inactive”.

`CC(C)C[C@H](NC(=O)C1CC(=O)N(c2ccc3c(c2)OCCO3)C1)C(=O)NC1CCCC1` (stereo not given in full): the Potency result is “inactive”.

Turning to `O=C(CCCCCn1c(=O)[nH]c2ccccc2c1=O)NCCc1c[nH]c2ccccc12`, the Potency result was “inactive”.

Turning to `Cc1ccc(NC(=O)c2csc3c2CCCC3)cc1`, the Potency result was “inactive”.

Regarding `O=CNc1cc(-c2ccc(C(=O)N3CCOCC3)cc2)cn2c(-c3ccc(F)cc3)cnc12`, the Potency was 18.4 µM (active).

As for `Cc1ccc(NC(=O)CN2c3ccccc3S(=O)(=O)c3ccccc32)cc1F`, the Potency was 18.4 µM (active).

Values taken from PubChem BioAssay AID686978 (National Center for Advancing Translational Sciences (NCATS), 2013).
